Data from PubChem BioAssay (NCI).
This is part of a sample that, as a whole, favours compounds with a hit. Of some 79,000 tested, about 15% had one in any assay. Calls of active or inactive are those of the source. Rule as the data show it: active = growth inhibition above about 70%; inactive = the rest.

Columns and labels:
[1] = NCI Yeast Anticancer Drug Screen. Data for the rad52 strain (AID 147);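 also: 0% = growth of vehicle-treated control cultures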; settings: S. cerevisiae rad52 mutant growth inhibition, active compounds read high
Procedure, shortened: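 Yeast strain carrying a DNA damage repair alteration was exposed to test compounds. Growth inhibition was measured relative to vehicle-treated controls.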

[2] = NCI Yeast Anticancer Drug Screen. Data for the wt1 strain (AID 149);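 also: 0% = growth of vehicle-treated wt1 cultures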; settings: S. cerevisiae wt1 strain (SPY 50644) growth inhibition, active compounds read high
Procedure, shortened: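 Yeast wt1 strain exposed to compounds; growth inhibition measured relative to vehicle-treated controls.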

[3] = NCI Yeast Anticancer Drug Screen. Data for the rad50EPP+ strain (AID 151);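 also: 0% = growth of vehicle-treated control cultures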; settings: S. cerevisiae rad50 mutant strain, active compounds read high
Procedure, shortened: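 Yeast strain carrying rad50 alteration (rad50EPP+) exposed to compounds; growth inhibition measured relative to vehicle-treated controls.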

[4] = NCI Yeast Anticancer Drug Screen. Data for the rad50 strain (AID 155);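 also: 0% = growth of vehicle-only cultures of the same strain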; settings: S. cerevisiae rad50 strain growth inhibition, active compounds read high
Procedure, shortened: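 Yeast carrying a defined DNA repair defect were exposed to test compounds, and growth was compared with vehicle-treated controls to give percent inhibition.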

[5] = NCI Yeast Anticancer Drug Screen. Data for the mec2-1 strain (AID 157); settings: S. cerevisiae mec2-1 strain, active compounds read high
Procedure, shortened: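 mec2-1 yeast strain, carrying an alteration in DNA damage repair or cell cycle control, was exposed to compounds; growth inhibition was measured relative to vehicle-treated controls.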

[6] = NCI Yeast Anticancer Drug Screen. Data for the rad14 strain (AID 159);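 also: 0% = growth of vehicle-treated control cultures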; settings: S. cerevisiae rad14 strain growth inhibition, active compounds read high
Procedure, shortened: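 Yeast cells carrying a defined DNA-repair defect were exposed to compounds, and growth inhibition was calculated relative to vehicle-treated control cultures.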

[7] = NCI Yeast Anticancer Drug Screen. Data for the sgs1 mgt1 strain (AID 161);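 also: 0% = growth of cultures given vehicle only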; settings: S. cerevisiae sgs1 mgt1 strain, active compounds read high
Procedure, shortened: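 Compounds are added to genetically altered yeast, and growth is compared with cultures given vehicle alone to give percent inhibition.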

[8] = NCI Yeast Anticancer Drug Screen. Data for the CLN2oe strain (AID 163);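 also: 0% = growth of vehicle-only control cultures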; settings: S. cerevisiae CLN2oe strain, active compounds read high
Procedure, shortened: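 Yeast cells carrying a defined cell-cycle control alteration were exposed to test compounds. Growth inhibition was scored against vehicle-treated control cultures.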

[9] = NCI Yeast Anticancer Drug Screen. Data for the cln2 rad14 strain (AID 165);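 also: 0% = growth equal to vehicle treated cultures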; settings: S. cerevisiae cln2 rad14 strain, active compounds read high
Procedure, shortened: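 Yeast carrying cln2 and rad14 alterations (cell cycle control and DNA damage repair) were exposed to compounds. Growth inhibition was measured against vehicle-treated controls.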

[10] = NCI Yeast Anticancer Drug Screen. Data for the bub3 strain (AID 167); settings: S. cerevisiae bub3 mutant strain, active compounds read high
Procedure, shortened: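 Compounds were applied to a genetically altered yeast strain carrying a cell-cycle control defect. Growth inhibition was scored against vehicle-treated controls.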

[11] = NCI Yeast Anticancer Drug Screen. Data for the wt2 strain (AID 169);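 also: 0% = growth of vehicle-treated yeast cultures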; settings: S. cerevisiae wt2 strain growth inhibition, active compounds read high
Procedure, shortened: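 Yeast cells were exposed to test compounds, and growth inhibition was measured relative to vehicle-treated controls.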

[12] = NCI Yeast Anticancer Drug Screen. Data for the mlh1 strain (AID 171);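 also: 0% = growth of vehicle-treated control cultures of the same strain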; settings: S. cerevisiae mlh1 strain growth inhibition, active compounds read high
Procedure, shortened: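 Yeast carrying a defined genetic alteration in DNA damage repair or cell cycle control were exposed to test compounds. Growth inhibition was measured relative to vehicle-treated controls.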

[13] = NCI Yeast Anticancer Drug Screen. Data for the sgs1 strain (AID 173);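 also: 0% = growth of vehicle-only control cultures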; settings: S. cerevisiae sgs1 mutant, active compounds read high
Procedure, shortened: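 Yeast mutant strains carrying defined defects in DNA damage repair or cell cycle control were exposed to test compounds. Growth inhibition was scored against vehicle-treated controls.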

[14] = NCI Yeast Anticancer Drug Screen. Data for the mlh1 rad18 strain (AID 175); settings: S. cerevisiae mlh1 rad18 strain growth inhibition, active compounds read high
Procedure, shortened: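 Growth inhibition of the yeast strain was measured after compound exposure and expressed relative to vehicle-treated controls. The strain carries defined defects in DNA damage repair.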

[15] = NCI Yeast Anticancer Drug Screen. Data for the rad18 strain (AID 177); settings: S. cerevisiae rad18 mutant growth inhibition, active compounds read high
Procedure, shortened: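 Yeast carrying a defined DNA damage repair alteration were exposed to compounds. Growth inhibition was expressed relative to vehicle-treated controls.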

[16] = NCI Yeast Anticancer Drug Screen. Data for the mgt1 strain (AID 153); settings: S. cerevisiae mgt1 mutant growth inhibition, active compounds read high
Procedure, shortened: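 Yeast mgt1 strain (DNA repair/cell-cycle alteration panel) exposed to compounds; growth inhibition measured relative to vehicle-treated controls.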

[17] = at 5.0 µM (retest, dose inferred, filed as 0.5)
[18] = at 50.0 µM (retest, dose inferred, filed as 5.0)

Measured: growth inhibition

O=C1CCC(Cc2ccccc2)CN1 (stereo not given)
active: [7]; [18] 80% | [7]; at 50.0 µM 81.5% | [11]; at 100.0 µM 92% | [12]; at 100.0 µM 90% | [13]; at 100.0 µM 93%
inactive: [1]; at 1.2 µM -1% | [1]; at 3.7 µM -1% | [1]; at 11.0 µM -2% | [1]; at 33.0 µM -3% | [1]; at 100.0 µM 0% | [2]; at 1.2 µM -3% | [2]; at 3.7 µM -2% | [2]; at 11.0 µM 1% | [2]; at 33.0 µM -2% | [2]; at 100.0 µM -1% | [3]; at 1.2 µM -1% | [3]; at 3.7 µM 0% | [3]; at 11.0 µM 12% | [3]; at 33.0 µM 25% | [3]; at 100.0 µM 42% | [4]; at 1.2 µM -1% | [4]; at 3.7 µM -2% | [4]; [17] 10% | [4]; at 11.0 µM -2% | [4]; at 33.0 µM -3% | [4]; [18] 7% | [4]; at 50.0 µM 7.1% | [4]; at 100.0 µM -1% | [5]; at 1.2 µM -1% | [5]; at 3.7 µM -1% | [5]; [17] -11% | [5]; at 11.0 µM 0% | [5]; at 33.0 µM -1% | [5]; [18] -3% | [5]; at 50.0 µM 19.7% | [5]; at 100.0 µM 3% | [6]; at 1.2 µM -2% | [6]; at 3.7 µM -1% | [6]; at 11.0 µM -2% | [6]; at 33.0 µM -1% | [6]; at 100.0 µM 1% | [7]; [17] 3% | [8]; at 1.2 µM -8% | [8]; at 3.7 µM -5% | [8]; at 11.0 µM 3% | [8]; at 33.0 µM -4% | [8]; at 100.0 µM -6% | [9]; [17] -2% | [9]; [18] 4% | [9]; at 50.0 µM 0.15% | [10]; at 1.2 µM -4% | [10]; at 3.7 µM -5% | [10]; [17] -11% | [10]; at 11.0 µM -5% | [10]; at 33.0 µM -7% | [10]; [18] -8% | [10]; at 50.0 µM 10.9% | [10]; at 100.0 µM -8% | [11]; at 1.2 µM -3% | [11]; at 3.7 µM 0% | [11]; at 11.0 µM 3% | [11]; at 33.0 µM 50% | [12]; at 1.2 µM -3% | [12]; at 3.7 µM -2% | [12]; at 11.0 µM 0% | [12]; at 33.0 µM 37% | [13]; at 1.2 µM 0% | [13]; at 3.7 µM 1% | [13]; at 11.0 µM 11% | [13]; at 33.0 µM 62% | [14]; [17] -9% | [14]; [18] 1% | [14]; at 50.0 µM 3.7% | [15]; at 1.2 µM 1% | [15]; at 3.7 µM -2% | [15]; at 11.0 µM 4% | [15]; at 33.0 µM 0% | [15]; at 100.0 µM 1%

CCOP(=O)(OCC)/C(C#N)=C/c1ccc(-c2ccc(F)cc2F)o1
active: [4]; [17] 75% | [4]; [18] 99% | [7]; [18] 99% | [10]; [18] 99% | [10]; at 50.0 µM 74.8% | [14]; [18] 99%
inactive: [1]; at 1.2 µM 2% | [1]; at 3.7 µM 4% | [1]; at 11.0 µM 4% | [1]; at 33.0 µM 4% | [1]; at 100.0 µM 4% | [2]; at 1.2 µM -2% | [2]; at 3.7 µM -2% | [2]; at 11.0 µM -2% | [2]; at 33.0 µM -4% | [2]; at 100.0 µM -1% | [3]; at 1.2 µM 0% | [3]; at 3.7 µM 1% | [3]; at 11.0 µM 3% | [3]; at 33.0 µM 0% | [3]; at 100.0 µM 5% | [16]; at 1.2 µM -5% | [16]; at 3.7 µM -4% | [16]; at 11.0 µM 0% | [16]; at 33.0 µM -10% | [16]; at 100.0 µM 0% | [4]; at 1.2 µM 2% | [4]; at 3.7 µM 2% | [4]; at 11.0 µM -9% | [4]; at 33.0 µM 3% | [4]; at 50.0 µM 39.8% | [4]; at 100.0 µM 5% | [6]; at 1.2 µM -1% | [6]; at 3.7 µM -1% | [6]; at 11.0 µM -2% | [6]; at 33.0 µM -3% | [6]; at 100.0 µM 1% | [7]; [17] 35% | [7]; at 50.0 µM 63.1% | [8]; at 1.2 µM -1% | [8]; at 3.7 µM 1% | [8]; at 11.0 µM -6% | [8]; at 33.0 µM -7% | [8]; at 100.0 µM -1% | [10]; at 1.2 µM -7% | [10]; at 3.7 µM -1% | [10]; [17] 26% | [10]; at 11.0 µM 4% | [10]; at 33.0 µM -3% | [10]; at 100.0 µM -2% | [11]; at 1.2 µM -2% | [11]; at 3.7 µM 0% | [11]; at 11.0 µM -1% | [11]; at 33.0 µM 1% | [11]; at 100.0 µM 1% | [12]; at 1.2 µM -1% | [12]; at 3.7 µM -7% | [12]; at 11.0 µM 3% | [12]; at 33.0 µM 0% | [12]; at 100.0 µM -1% | [13]; at 1.2 µM -2% | [13]; at 3.7 µM -4% | [13]; at 11.0 µM -3% | [13]; at 33.0 µM -4% | [13]; at 100.0 µM -1% | [14]; [17] 60% | [14]; at 50.0 µM 41.4% | [15]; at 1.2 µM -3% | [15]; at 3.7 µM -2% | [15]; at 11.0 µM -2% | [15]; at 33.0 µM -19% | [15]; at 100.0 µM 2%
